Reference: the supplement of paper PMC8975748
Counter-ions that a name gives are not always drawn.

test system: Saccharomyces cerevisiae BY4741 SeMeCo community; assay: z-score of subpopulation abundance vs DMSO median, subpopulation auxotrophic for M; higher = larger share of this subpopulation than in DMSO controls; details: 10 µM; 24 h; SM minimal medium; subpopulation (auxotrophy): M
Procedure: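 Fluorescent four-plasmid SeMeCo (self-establishing metabolically cooperating S. cerevisiae BY4741 community; plasmids pH-mRuby2, pL-mWasabi, pU-eCFP, pM-TagRFP657) was grown 24 h in minimal SM medium with each Selleck FDA-approved drug at 10 µM in 384-well plates. Cells were fixed and imaged by high-content confocal microscopy. For each auxotrophic subpopulation (and the prototroph), a z-score gives the deviation from the DMSO vehicle-control population median.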

In order of falling “z-score of subpopulation abundance” value:
1. COc1ccc2c3c([nH]c2c1)C(C)=NCC3 [Harmaline]  5.54
2. NC(=O)CN1CCCC1=O [Piracetam]  1.48
3. CCN(C)C(=O)Oc1cccc([C@H](C)N(C)C)c1 [Rivastigmine]  1.32
4. CC[C@@]1(O)C(=O)OCc2c1cc1n(c2=O)Cc2cc3ccccc3nc2-1 [Camptothecin]  1.3
5. Cc1cc(O)ccc1Cl [Chlorocresol]  1.26
6. CC(C)=CCOc1c2occc2cc2ccc(=O)oc12 [Imperatorin]  1.13
7. CC(NC(C)(C)C)C(=O)c1cccc(Cl)c1 (stereo not given) [Amfebutamone (Bupropion) HCl]  0.97
8. CN1c2ccccc2C(NCCCCCCC(=O)O)c2ccc(Cl)cc2S1(=O)=O (stereo not given) [Tianeptine sodium]  0.9
9. COc1ccc(C(CN(C)C)C2(O)CCCCC2)cc1 (stereo not given) [Venlafaxine HCl]  0.68
10. COc1ccc2[nH]cc(CCN)c2c1 [5-Methoxytryptamine]  0.64
11. CN(C)C(=O)Oc1ccc[n+](C)c1 [Pyridostigmine Bromide]  0.47
12. C=C(C)[C@H]1Cc2c(ccc3c2O[C@@H]2COc4cc(OC)c(OC)cc4[C@@H]2C3=O)O1 [Rotenone (Barbasco)]  0.37
13. O=C(O[C@H]1C[N+]2(CCCOc3ccccc3)CCC1CC2)C(O)(c1cccs1)c1cccs1 [Aclidinium Bromide]  0.23
14. CC1(C)SC2C(N)C(=O)N2C1C(=O)O (stereo not given) [6-Aminopenicillanic acid]  0.22
15. CC[N+](C)(CC)CCOC(=O)C(O)(c1ccccc1)c1ccccc1 [Methylbenactyzine Bromide]  0.22
16. O=c1[nH]c2ccccc2n1CCCN1CCC(n2c(=O)[nH]c3cc(Cl)ccc32)CC1 [Domperidone]  0.22
17. NCC(O)c1ccc(O)cc1 (racemic) [(+,-)-Octopamine HCl]  0.19
18. CC(C)(O)C(Cl)(Cl)Cl [Chlorobutanol]  0.1
19. COc1ccc2c(c1)[C@]13CCCC[C@@H]1[C@H](C2)N(C)CC3 [Dextromethorphan hydrobromide hydrate]  0.1
20. CCN1CC2(OC(=O)c3ccccc3NC(C)=O)CCC(OC)C34C1C(CC23)C1(O)CC(OC)C2CC4C1(O)C2OC (stereo not given) [Lappaconitine]  0.06
21. CN(C)[C@@H]1C(=O)C(C(N)=O)=C(O)[C@@]2(O)C(=O)C3=C(O)c4c(O)ccc(Cl)c4[C@@](C)(O)[C@H]3C[C@@H]12 [Chlortetracycline HCl]  0.04
22. CN1[C@@H]2C[C@@H](OC(=O)[C@H](CO)c3ccccc3)C[C@H]1[C@@H]1O[C@@H]12 [Scopolamine HBr]  -0.04
23. CCCN1C[C@H](CSC)C[C@@H]2c3cccc4[nH]cc(c34)C[C@H]21 [Pergolide Mesylate]  -0.05
24. CN1[C@@H]2CC[C@H]1C[C@@H](OC(=O)C(CO)c1ccccc1)C2 (stereo not given in full) [Atropine sulfate monohydrate]  -0.25
25. C[N+]1(C)[C@@H]2C[C@@H](OC(=O)[C@H](CO)c3ccccc3)C[C@H]1[C@@H]1O[C@@H]12 [Methscopolamine]  -0.33
26. CCC1=C[C@H]2CN3CCc4c([nH]c5ccccc45)[C@](C(=O)OC)(C2)[C@H]13 [Catharanthine]  -0.42
27. O=c1cccc2n1C[C@@H]1CNC[C@H]2C1 [Cytisine]  -0.43
28. C[N+](C)(C)CCCCCCCCCC[N+](C)(C)C [Decamethonium Bromide]  -0.44
29. CC(C)N(CCC(C(N)=O)(c1ccccc1)c1ccccn1)C(C)C (stereo not given) [Disopyramide]  -0.53
30. CN1[C@@H]2CC[C@H]1C[C@@H](OC(=O)[C@H](CO)c1ccccc1)C2 [Hyoscyamine]  -0.65
31. CC[C@H]1CN2CC[C@]3(C(=O)Nc4ccccc43)[C@@H]2C[C@@H]1/C(=C\OC)C(=O)OC [Rhynchophylline]  -0.68
32. CN(C)[C@@H]1C(=O)C(C(N)=O)=C(O)[C@@]2(O)C(=O)C3=C(O)c4c(O)cccc4[C@@](C)(O)[C@H]3[C@H](O)[C@@H]12 [Oxytetracycline (Terramycin)]  -0.79
33. C=CN1CCCC1=O.II [Povidone iodine]  -0.79
34. C[N+]12CCC(CC1)C(OC(=O)C(O)(c1ccccc1)c1ccccc1)C2 (stereo not given) [Clidinium Bromide]  -0.85
35. C[CH2][Hg][S]c1ccccc1C(=O)[O-].[Na+] [Thimerosal]  -0.95
36. CN(C)[C@@H]1C(=O)C(C(N)=O)=C(O)[C@@]2(O)C(=O)C3=C(O)c4c(O)cccc4[C@@](C)(O)[C@H]3[C@H](O)[C@@H]12 [Oxytetracycline Dihydrate]  -1.02
37. N#Cc1nn(-c2c(Cl)cc(C(F)(F)F)cc2Cl)c(N)c1[S+]([O-])C(F)(F)F (stereo not given) [Fipronil]  -1.13
38. Cn1cc(C2=C(c3cn(C4CCN(Cc5ccccn5)CC4)c4ccccc34)C(=O)NC2=O)c2ccccc21  -1.26
39. CC(=O)O[C@H]1C[C@@H]2CC[C@@H]3[C@H](CC[C@@]4(C)[C@H]3C[C@H]([N+]3(C)CCCCC3)[C@@H]4OC(C)=O)[C@@]2(C)C[C@@H]1[N+]1(C)CCCCC1 [Pancuronium dibromide]  -1.46
40. CCCCCCCCCCCCCCCC[n+]1ccccc1 [Cetylpyridinium Chloride]  -6.34
